Rows were chosen to be rich in hits. Some 1.8% of all compounds tested hit in one or more screens of this group.
EWS-Fli block – inhibitors of EWS/Fli oncoprotein transcriptional activity | AID 651661 | inhibition, % at 12.6 µM | A673 NR0B1-luciferase reporter, viability-normalised | 0.67% of 350,000 active;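 active = mean inhibition of at least 50% after viability correction, with every replicate also passing that limit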;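 note: firefly luciferase signal divided by Alamar Blue viability fluorescence both relative to DMSO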
F508del corr – correctors of CFTR F508del function in bronchial epithelial cells. 0.36% of 350,000 active. CFBE cells, YFP halide quenching; stimulated with forskolin plus potentiator P3; % fluorescence drop versus neutral controls. activity (quench increase), % at 7.58 µM. AID 720511;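 active = mean added fluorescence quench of at least 8% versus neutral control, with both replicates also reaching 8%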;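 note: cells transiently co-express mutant CFTR-F508del with the halide-sensitive YFP; corrector assay measuring rescue of mutant channel to the surface after 24 h compound exposure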
LGR2 inh – Drosophila LGR2 receptor signaling inhibition; inhibition, % at 9.99 µM; AID 720647; 0.35% of 380,000 active; HEK293 LGR2, CRE-luciferase, bursicon-stimulated, 4 h;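 active = drop in luminescence signal, shown as inhibition above about 50% in the replicate tests, limit read from the data, passing the limit was not always enough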;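 note: agonist challenge used bursicon conditioned medium at about half maximal strength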
PAX8 reporter – PAX8 transcriptional activity inhibition | RMG-I TPO-luciferase reporter, SteadyGlo, 24 h | 1.2% of 360,000 active | inhibition, % at 12.6 µM;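 active = mean replicate inhibition at least 60% with every replicate also reaching 60%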;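 note: luciferase light reporting Pax8 driven TPO promoter activity; plate controls were median of neutral control wells for no effect and mitoxantrone controls for full effect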
The depositor's hits bear a star.

For O=C(CCl)N=c1sccn1Cc1ccc(Cl)cc1Cl the results were EWS-Fli block 20.9, F508del corr -4.8 and PAX8 reporter 111.0*.
COc1ccccc1C#Cc1ccc([C@H]2[C@@H](C#N)N(C(=O)C3CCC3)[C@H]2CO)cc1 was read as EWS-Fli block -17.0, F508del corr -1.1, LGR2 inh -7.9 and PAX8 reporter 64.2*.
For Cc1ccc(C(=O)N/C(=C\c2ccc(-c3cccc([N+](=O)[O-])c3)o2)C(=O)NCCCN(C)C)cc1 the results were EWS-Fli block 4.9, F508del corr 0.0 and PAX8 reporter -5.4.
O=C(NN=C(c1ccccc1)c1ccccn1)c1ccccc1 was read as EWS-Fli block -1.9, F508del corr 5.9 and PAX8 reporter 77.1*.
COC(=O)Nc1sccc1C(=O)Nc1sccc1C(=O)OC was read as LGR2 inh 15.7.
`Nc1ccc(S(=O)(=O)Nc2cnc3c(Cl)cccc3n2)cc1` gave EWS-Fli block -3.6, F508del corr 2.4, LGR2 inh -27.4 and PAX8 reporter 80.1*.
For Cc1ccc(C(=O)NNC(=O)c2cc3ccccc3cc2O)cc1 the results were EWS-Fli block -9.4, F508del corr -3.1, LGR2 inh -24.1 and PAX8 reporter -0.5.
`COc1ccc(NC(=O)COC(=O)CNS(=O)(=O)c2ccccc2)cc1OC` gave EWS-Fli block -2.1, F508del corr 14.0*, LGR2 inh 2.9 and PAX8 reporter 3.4.
For CCCCCc1cc(=O)oc2c(C(CCN3CCCCC3)c3cc(OC)c(OC)c(OC)c3)c(OC)cc(OC)c12 (configuration not stated) the results were EWS-Fli block inconclusive, F508del corr -3.7 and PAX8 reporter 78.6*.
Screening COc1ccc(NC(=O)Nc2ccc3c(c2)CC(=O)N([C@@H](C)CO)C[C@H](C)[C@@H](CN(C)Cc2ccc(C(F)(F)F)cc2)O3)cc1 returned EWS-Fli block 15.0, F508del corr 3.0, LGR2 inh -10.5 and PAX8 reporter 69.7*.
For Cc1cc(NCc2ccccn2)n2nc(C)c(-c3ccccc3)c2n1 the results were EWS-Fli block 10.0, F508del corr 11.7*, LGR2 inh 3.1 and PAX8 reporter 18.6.
For C[C@@H]1CN([C@@H](C)CO)C(=O)Cc2cc(NC(=O)C3CC3)ccc2O[C@H]1CN(C)S(=O)(=O)c1ccccc1 the results were EWS-Fli block -2.5, F508del corr -0.9, LGR2 inh 4.0 and PAX8 reporter 2.3.
Screening COc1ccccc1C1=NNC(=Nc2cccc(S(=O)(=O)N(C)C)c2)SC1 returned EWS-Fli block 40.8, F508del corr 2.9, LGR2 inh 7.7 and PAX8 reporter 84.1*.
Clc1ccc2nc(-c3ccco3)c(Cc3ccccc3)n2c1 was read as EWS-Fli block 5.2, F508del corr -1.4, LGR2 inh -9.7 and PAX8 reporter 3.6.
For C[C@@H]1CN([C@H](C)CO)C(=O)c2cc(NC(=O)Nc3cccc4ccccc34)ccc2O[C@@H](C)CCCCO[C@H]1CN(C)Cc1ccc2c(c1)OCO2 the results were EWS-Fli block inconclusive, F508del corr -4.6, LGR2 inh 3.5 and PAX8 reporter 68.6*.
Screening CCOc1ccc(C(=O)O/N=C(\N)c2ccccn2)cc1 returned EWS-Fli block 80.6*, F508del corr 8.2*, LGR2 inh 102.5* and PAX8 reporter 128.1*.
Screening COc1ccc(OC)c(N/C=C/C(=O)c2ccccc2)c1 returned EWS-Fli block 80.8*, F508del corr 2.5, LGR2 inh 95.6* and PAX8 reporter 78.4*.
COc1ccc(Nc2nc(NN)nc(Nc3ccc(OC)cc3)n2)cc1 was read as EWS-Fli block 12.6, F508del corr 0.4, LGR2 inh -10.1 and PAX8 reporter 1.9.
O=c1[nH]c(=O)n(C2OC(CO)C(O)C(O)C2O)cc1F (configuration not stated) was read as EWS-Fli block 5.7 and F508del corr -3.1.
`C[C@@H]1CCCCO[C@H](CN(C)C(=O)Nc2ccc(F)cc2)[C@@H](C)CN([C@@H](C)CO)C(=O)c2cc(NS(=O)(=O)c3ccc(Cl)cc3)ccc2O1` gave EWS-Fli block 7.2, F508del corr -1.4, LGR2 inh 19.0 and PAX8 reporter 83.0*.
